The values below come from PubChem BioAssay (NCI).

Several values for one entry are separate records, joined by “and”; a condition that tells them apart may be missing. Identical values can stand only once. This is part of a sample that, as a whole, favours compounds with a hit. Of some 83,000 tested, about 20% had one in any assay.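 Each cell line was grown in a 96-well plate and treated with one concentration of compound for 48 hours. Values below 10 were considered active.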 Activity calls are given as the source filed them.

This experiment deals with MDA-MB-468 breast. Put plainly: NCI-60 one-dose screen, 48 h (100 = growth as untreated, 0 = no growth, -100 = all killed). The settings on record: 10 µM unless noted.
On to `Cc1cccc(C[C@H](NC(=O)Nc2ccc(Cl)cc2F)C(=O)N[C@@H]2C(=O)N3C[C@H](O)C[C@H]3C(=O)N3CCN(C)C[C@H]3C(=O)N[C@@H](C)C(=O)N3C[C@H](C)C[C@H]3C(=O)O[C@H]2C)c1`, for which the growth is 15.7% (inactive).

For `NC(=O)c1ccc2nc3c(n2c1)C(=O)C(=O)c1ccccc1-3`, the growth is -57.7% (active).

Consider `CCOc1ccc(NC(=O)Nc2cc(C(C)C)ccc2C)cc1`, for which the growth is 114% (inactive).

As for `FC(F)(F)c1cccc(CNC2CCN(CCc3ccccc3)CC2)c1`, the growth was 87.2% (inactive).

For `CC1=CCC(OC(=O)C(C)(O)CCC(O)(C(=O)OC2(C)C=CC(O)(C(C)C)CC2)C(C)C)(C(C)C)CC1` (stereo not given), the growth is 107% (inactive).

`CC(C)N(CCOc1ccc(-c2nc3sccn3c2-c2ccnc(S(C)(=O)=O)n2)cc1)C(C)C`: the growth was 9.31% (active).

In the case of `c1csc(-c2nc(-c3cc4ccccc4c(N4CCOCC4)n3)cs2)c1`, the growth was 5.77% (active).

Regarding `COC(=O)c1cccc2c1N(C)c1c(cccc1C(=O)OC)CC2`, the growth is 124% (inactive).

For `Cc1ccc2sc3c(NCCN)nc4ccccc4c3c(=O)c2c1`, the growth was 56.8% (inactive).

Take `Cc1nn(-c2ccccc2)c2ncnc(N/N=C/c3ccccc3O)c12`: the growth was -31.7% (active).

Consider `O=C(NCc1cn(Cc2cccc(Oc3ccccc3)c2)nn1)c1cccnc1Nc1ccc(F)cc1`, for which the growth is 33.5% (inactive).

Consider `COc1cccc(-c2nn(-c3ccccc3)cc2-c2ccnc(NCCNS(=O)(=O)c3ccc(C(F)(F)F)cc3)c2)c1`, for which the growth was 9.78% (active).

On to `CN(C)CCCn1c2c(c3ccc(-c4ccn[nH]4)cc3c1=O)C(=O)c1ccccc1-2`, for which the growth was 35% (inactive).

In the case of `CC(C)(C)c1ccc(O)c(CNC2CCCCC2)c1`, the growth was 87% (inactive) and 87.7% (inactive).

As for `COC(=O)Cc1nc(C#N)c(N(C)C)o1`, the growth was 97.8% (inactive).

On to `CC(=O)Nc1c(Cl)cc(Cl)c2c1Cc1cc([N+](=O)[O-])ccc1-2`, for which the growth is 94.9% (inactive).

`Cc1cc[c-]cc1.Fc1c[c-]c(-c2ccccn2)c(F)c1.[Pt+2].c1ccc(P(C[PH+](c2ccccc2)c2ccccc2)c2ccccc2)cc1`: the growth was -2.46% (active).

Take `COc1cc(C(=O)n2nc(N3CCN(C)CC3)c3cc(N)ccc32)cc(OC)c1OC`: the growth is 0.604% (active).

Take `COCc1c(-c2ccc(NC(=O)Nc3cc(C(F)(F)F)ccc3F)c(F)c2)c2c(N)ncnn2c1CN1CCOCC1`: the growth is -54.8% (active).

Turning to `COc1ccc(-c2nc3ccccn3c2/C=C/C(=O)c2cc(OC)c(OC)c(OC)c2)cc1OC`, the growth is 8.94% (active).

With `CC/C(=N\Nc1nc2ccccc2n1C)c1ccccn1`, the growth was -14.5% (active).

Regarding `N=c1sc(Cc2cc(Cl)ccc2Cl)cn1CC(=O)c1ccccc1`, the growth is 61.3% (inactive).

Consider `COc1ccc(/C=C2\SC(=O)N(CN3CCN(c4cc5c(cc4F)c(=O)c(C(=O)O)cn5C4CC4)CC3)C2=O)cc1`, for which the growth was 108% (inactive).

As to `COc1cc(Nc2nc3ccccc3nc2NS(=O)(=O)c2ccc(NC(=O)c3ccc(C)c(OC)c3)cc2)cc(OC)c1`, the growth was 72.6% (inactive) and -30.3% (active).

For `COC(=O)/C=C/c1cc(O)c2c(c1)C(C(=O)OC)C(c1ccc(O)c(O)c1)O2` (stereo not given), the growth is 27.3% (inactive) and 17.6% (inactive).

Take `CN(C)C(=O)c1cc2cnc(Nc3ccc(-c4csc5c(=O)cc(N6CCNCC6)oc45)cc3)nc2n1C1CCCC1`: the growth is 19.6% (inactive).

For the molecule `CN1CCN(C(=O)[C@@]2(C)CC[C@]3(C)CC[C@]4(C)C(=CC[C@@H]5[C@@]6(C)CCC(=O)NC(C)(C)[C@@H]6CC[C@]54C)[C@@H]3C2)CC1`, the growth is 13.5% (inactive).

As to `CC(=O)c1cc2ccccc2o1`, the growth was 109% (inactive).

With `COc1cc(/C=C/C(=O)N2CCC=CC2=O)cc(OC)c1OC`, the growth was 22.7% (inactive).

Regarding `COc1cccc(NC(=O)[C@H](C(C)C)n2c(=O)[nH]c3ccccc3c2=O)c1`, the growth was 101% (inactive).

With `c1cc2c(ccc3[nH]c(-c4ccc5[nH]ncc5c4)c4c(c32)CCCC4)n1`, the growth is 76.7% (inactive).

Take `NC(=O)c1ccc[n+](Cc2ccccc2)c1`: the growth was 98.4% (inactive).

Take `CO[C@]12C=C/C(=C(/C(=O)OCc3cccnc3)C(=O)CCCCCCCC[C@@]3(OC)C=C/C(=C(/C(=O)OCc4cccnc4)C(=O)CCCCCCCC1)O3)O2`: the growth is -4.86% (active).

As for `Clc1ccc2c(c1)N(CCCN1CCCC1)c1ccccc1S2`, the growth was 16.4% (inactive).

For `Nc1c(C(=O)Nc2ccccc2Cl)sc2nc3c(cc12)CCCCCC3`, the growth was -1.41% (active).

For `CCOc1ccccc1NC(=O)CCl`, the growth is 79.4% (inactive).

`COc1ccccc1/C=C/C(=O)CCC(=O)O`: the growth is 124% (inactive).

In the case of `O=C(NCCCN1CCCCC1)c1ccc(-c2nc3ccc4[nH]ncc4c3c3c2CCCC3)cc1`, the growth is 35.4% (inactive).

For the molecule `CCOC(=O)c1cccc(NC2=C(Cl)C(=O)C(C)=C(C)C2=O)c1`, the growth is -20.6% (active).

Consider `O=C1c2c(O)cc(O)cc2-c2c(-c3ccc(O)cc3)oc3cc(O)cc1c23`, for which the growth is 46.4% (inactive).
